Results on 40 compounds are retold here after PubChem BioAssay (NCI).

Compounds without any hit were thinned out: in the full panel of roughly 83,000, 20% have a hit.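 48-hour exposure, single concentration, 96-well plates; percent growth endpoint where 0 means no net growth. Active: below 10.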 Values without a mark were called inactive. Calls of active or inactive are those of the source.

The test system of this assay is COLO 205 colon. Kind of assay: NCI-60 one-dose screen, 48 h (100 = growth as untreated, 0 = no growth, -100 = all killed). As to conditions: 10 µM unless noted. Here is the method: Cells are grown in 96 well plates and exposed to the test compound for 48 hours. Compounds are tested at a single concentration, which is 10^-5 M for most compounds. The reported endpoint is percent growth (GI% or GIPRCNT), where numbers from 0 - 100% represent growth inhibition, and numbers from -100% - 0 represent cell death. For example, a value of 40 represents 60% growth inhibition. A value of 0 means no net growth occurred over the course of the experiment. A value of -40 indicates 40% of cells at the beginning of the experiment died by the end of the experiment. A value of -100 means all cells are dead at the end of the experiment.
NCI-60 Human Tumor Cell Lines Screen was performed using the standard one-dose NCI protocol, which is described in more detail at https://dtp.cancer.gov/discovery_development/nci-60/default.htm.
Compounds with GIPRCNT values below 10 were considered active. Activity score was based on GIPRCNT using the following formula: […]
Score is 0 for GIPRCNT values of 100 or above, 50 for GIPRCNT values of 0, and 100 for GIPRCNT values of -100.
Turning to `Clc1cccc(/C=N/Nc2nc(N/N=C/c3cccc(Cl)c3)nc(N3CCOCC3)n2)c1`, the growth is 36.9%.
In the case of `CC(C)C(/C=C/c1[nH]ncc1-c1cc(Cl)ccc1O)N1CCOCC1` (stereo not given) it was 109%; in that of `C#C[C@]1(O)CC[C@H]2[C@@H]3CC=C4c5sc(NCc6ccccc6)nc5CC[C@]4(C)[C@H]3CC[C@@]21C`, 37%.
Take `O=C(CSc1nc2ccccc2c(=O)n1-c1ccc(S(=O)(=O)Nc2ccc(Cl)nn2)cc1)Nc1ccc(S(=O)(=O)Nc2ccc(Cl)nn2)cc1`: the growth is 111%.
Regarding `CC(=O)/C(N=Nc1ccc2oc(=O)ccc2c1)=C(\C)O`, the growth was 15.2%.
Take `CNC(=O)c1cc(N2CCc3cc(NC(=O)Nc4ccc(N5CCN(C)CC5)c(C(F)(F)F)c4)ccc32)ccn1`: the growth was 104%.
As for `C/C(CC1(O)C(=O)Nc2ccccc21)=N\O` (stereo not given), the growth was 103%.
For `CC(C)(C)OC(=O)Nc1ccc(-c2cccc(Oc3ccc4nnc(Cl)n4n3)c2)cc1` the value was 88.5%; for `O=S(=O)(NCCCNc1nccc(-c2[nH]c(-c3ccccc3)nc2-c2ccc(F)c(O)c2)n1)c1cccc(F)c1`, 96.3%.
In the case of `O=C1Nc2ccccc2/C1=N\c1nnc(-c2ccccc2)o1` it was 107%; in that of `Cc1csc(/N=C(N)/N=C(\N)c2cccnc2)n1`, 81.8%.
Turning to `COc1cc(C(=O)c2cc(C(C)=O)c3ccc(C)cn23)cc(OC)c1OC`, the growth is 39.8%.
For `COc1cccc(N2CCN(C3=C(Cl)C(=O)c4ncccc4C3=O)CC2)c1`, the growth is 91.9%.
Turning to `N#Cc1c(-c2cccs2)cc(-c2cnccn2)nc1SCC(=O)N/N=C/c1ccc(Cl)cc1`, the growth is 115%.
In the case of `C=C(C=O)[C@@H]1CC[C@]2(C(=O)O)CC[C@]3(C)C(CC[C@@H]4[C@@](C)(CCC#N)[C@H](C(=C)C=O)CC[C@]43C)[C@@H]12` (stereo not given in full) it was 108%; in that of `C#CCN(C)CCCOc1ccc(NCc2ccc(C(=O)NO)cc2)cc1Cl`, 3.71% (active).
In the case of `CCc1cc2c(cc1Cl)nc1c(=O)[nH]c(=O)nc-1n2CCOCC(C)(C)C`, the growth was 58.2%.
Consider `Cn1ncc2c(C(=O)c3ccc(F)cc3)nc(C(C)(C)C)nc21`, for which the growth was 108%.
`CC[C@]12CC(C(=O)OC)=C3Nc4ccccc4[C@@]34CCN(C14)[C@@H]1c3cc4c(cc3O[C@@H]1[C@H]2O)NC1=C(C(=O)OC)C[C@@]2(CC)C3N(CC[C@@]143)C[C@H]1O[C@H]12` (stereo not given in full): the growth is -1.32% (active).
Turning to `COc1ccc([C@H]2C(=O)N(c3cc(OC)c(OC)c(OC)c3)[C@@H]2c2ccc(OC)c(O)c2)cc1`, the growth is -76.1% (active).
For `NC(=S)n1c(=O)n(-c2cccc(C(F)(F)F)c2)c(=O)c2cc(-c3ccc(F)cc3F)ccc21` the value was 37.5%.
On to `CN1CCN(Cc2ccc(NC(=O)c3cncc(C#Cc4cnc5ccc(NCCO)nn45)c3)cc2C(F)(F)F)CC1`, for which the growth is -82.3% (active).
In the case of `COc1ccc(/C=N/NC(=O)CSc2nc(-c3cnccn3)cc(-c3cccs3)c2C#N)cc1` it was 68.1%; in that of `CN1CCN(c2ccc(Nc3nc(NCCNS(=O)(=O)c4ccccc4)c4sccc4n3)cc2)CC1`, 110%; in that of `CC1CCN(CC(=O)Nn2c(COc3ccccc3)nc3ccccc3c2=O)CC1`, 84.1%.
On to `Oc1ccc(-c2nc3ccc(/C(=N\N=C\c4ccc(Cl)cc4)c4ccccc4)cc3[nH]2)cc1`, for which the growth is 54%.
On to `CC(=C(c1ccc(OCCCN(C)C)cc1)c1ccc(OCCCN(C)C)cc1)c1ccc(Cl)cc1`, for which the growth was 96.6%.
Take `O=C(CCCCCCN1CC(=O)N2[C@@H](c3ccc(Cl)s3)c3[nH]c4ccccc4c3C[C@H]2C1=O)NO`: the growth is 54%.
In the case of `Cc1c(C(=O)/C=C/c2ccc(Cl)cc2)nnn1-c1ccc2oc(=O)ccc2c1` it was 108%; in that of `O=C(CSc1nc2ccccc2c(=O)n1-c1ccccc1)Nc1ccc(S(=O)(=O)Nc2nccs2)cc1`, 103%.
As to `CN(C)CCCOc1ccc(C(=C(c2ccccc2)C2CCCC2)c2ccc(OCCCN(C)C)cc2)cc1`, the growth was -76.2% (active).
In the case of `O=C(CSc1nc2ccccc2c(=O)n1-c1ccccc1)N/N=C/c1ccc(Oc2ccc(Cl)cc2)cc1`, the growth is 49.2%.
For `CSc1ccc(/C(=N/N=C(N)N)c2ccc(F)cc2)cc1` the value was -42.2% (active); for `Fc1ccc2nc(-c3cnn4cccnc34)sc2c1`, 102%.
In the case of `COc1ccc(NC2=C(Br)C(=O)C(C)=C(C)C2=O)cc1OC` it was 125%; in that of `COc1ccccc1Cn1cc(C#N)c(N)c1C(=O)c1ccc(Br)cc1`, 113%; in that of `O=C(O)CC1CCN(c2ccc3nnc(Cl)n3n2)CC1`, 107%.
For `NS(=O)(=O)c1nnc(/N=C/c2c(O)[nH]c3ccccc23)s1` the value was 115%.
Take `Brc1cc(-c2cc(-c3ccc4c(c3)OCCO4)[nH]n2)cs1`: the growth is 57.8%.
For `COC(=O)N1CCN(CCNCc2ccc(NC(=O)c3ccc(C)c(C#Cc4cnc5cccnn45)c3)cc2C(F)(F)F)CC1` the value was 2.48% (active).
